Here are results for eleven compounds from PubChem BioAssay (EPA / NIEHS).

Each structure is given as a SMILES string. “And” between values parts separate entries of the source, which are not always exact repeats. Equal values may be shown once. Records with an inconclusive call do not appear. Some compounds were tested as several samples or in several runs, with calls that do not always agree. The source made the active and inactive calls. How the source made its calls, unless noted: active means hit-call score of the fitted dose curve at least 0.9, where 1 is the maximum; inactive means score below 0.9.

Experiment [1] is described as follows: CCTE_Mundy_HCI_Cortical_Synap_Neur_Matur_CellBodySpotCount: CCTE's Synaptogenesis and Neurite Maturation Assay in rat cortical cells for Cell Body Spot Count, Mundy Lab (AID 2284223). An outline of the steps:
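Read-out: cell body-associated synaptophysin puncta per neuron, imaged after MAP2, synaptophysin and Hoechst staining. Rat cortical cells, AraC DIV 5, chemical dosing DIV 7, fixation DIV 12. Activity fitted in positive direction relative to DMSO baseline.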

Experiment [2] in a line: CCTE_Mundy_HCI_hNP1_Pro_ResponderAvgInten: CCTE's Proliferation Assay in human neuroprogenitor cells, Mundy Lab (AID 2284224; active means hit-call score of the fitted dose curve at least 0.9, where 1 is the maximum;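 further: human neural progenitor cells hNP1 derived from WA09 embryonic stem cells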). An outline of the steps:
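Human neuroprogenitors (hNP1, WA09 lineage) receive test chemical after 40 to 44 hours of attachment. A four-hour BrdU pulse begins twenty hours later, followed by fixation and high content imaging; signal is referenced to DMSO controls.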

Experiment [3] in a line: TAMU_PeakParms_SingleDonor1434_QT: Texas A&M University (TAMU) 1.5-hr Human Induced Pluripotent Stem Cell (iPSC)-derived Cardiomyocytes Calcium (Ca+2) Flux Assay for Cardiotoxicity: QT (decay-rise ratio) (AID 2284235; active means hit-call score of the fitted dose curve at least 0.9, where 1 is the maximum). An outline of the steps: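 iPSC-derived cardiomyocytes (single donor 1434) dosed at 0.2, 1, 10, 100 uM final in 0.5% DMSO, 90 min at 37C. Ca2+ flux fluorescence decay/rise ratio; EC05 (5% increase versus DMSO) as POD, excluding beat-arrest and severe-notch data.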

A short description of experiment [4]: CCTE_Mundy_HCI_Cortical_NOG_NeuronCount: CCTE's Neurite Outgrowth Assay in rat cortical cells for Neuron Count, Mundy Lab (AID 2284236; active means hit-call score of the fitted dose curve at least 0.9, where 1 is the maximum;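 further: neurons counted by imaging betaIII-tubulin and Hoechst stained cortical cells; cells exposed to compound for about 48 hours before fixation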). An outline of the steps: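 Read-out: neuron number by high-content imaging of betaIII-tubulin (Alexa Fluor-488) and Hoechst-labelled rat primary cortical cells.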
A short description of experiment [5]: CCTE_Mundy_HCI_hNP1_Casp3_7: CCTE's Caspase-Glo 3/7 Assay in human neuroprogenitor cells for Apoptosis, Mundy Lab (AID 2284240). An outline of the steps:
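Neuroepithelial-lineage stem cells from WA09 embryonic cells were treated with chemicals after 40–44 h of culture. Twenty-four hours later, caspase-3/7 activation was detected luminescently after a 30 min room-temperature reagent step, with DMSO as baseline.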

The nature of experiment [6]: UKN4_HCS_LUHMES_cell_viability: Viability Assessment in the University of Konstanz (UKN) Leist Lab Neurite Outgrowth Assay in human LUHMES cells (UKN4) (AID 2284232). An outline of the steps: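 Fluorescence intensity from high-content imaging of Hoechst H-33342/calcein-AM-stained cells served as the viability read-out. Human LUHMES precursors were differentiated 2 days, replated and treated 24 h; curves were fitted bidirectionally against DMSO.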

A short description of experiment [7]: UKN2_HCS_IMR90_cell_viability: Viability Assessment in the University of Konstanz (UKN) Leist Lab Neural Crest Cell Migration Assay in human induced IMR90 Pluripotent Stem Cells (UKN2) (AID 2284233).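 Further: viability of neural crest cells differentiated from IMR90 iPSC measured by calcein-AM fluorescence imaging; cells exposed to compound for 24 h after a 24 h migration phase.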 An outline of the steps: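 iPSC-derived (IMR90) neural crest cells seeded around silicone stoppers on PLO/laminin/fibronectin; after 24 h migration in N2-S with EGF/FGF, chemical added for 24 h. Calcein-AM/Hoechst stained 30 min, high-content imaged; bidirectional fit versus DMSO.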

The nature of experiment [8]: CCTE_Mundy_HCI_Cortical_Synap_Neur_Matur_NeuronCount: CCTE's Synaptogenesis and Neurite Maturation Assay in rat cortical cells for Neuron Count, Mundy Lab (AID 2284242; active means hit-call score of the fitted dose curve at least 0.9, where 1 is the maximum;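 on AC50: hits reduce neuron count versus DMSO baseline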). An outline of the steps: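 Neuron number was scored by automated high-content imaging of Hoechst- and MAP2-labelled rat primary cortical cells. Glial growth was arrested with AraC at DIV 5, compounds were applied from DIV 7, and cultures ended at DIV 12.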

Experiment [9] in a line: BSK_BT_PBMCCytotoxicity: PBMC Cytotoxicity Assessment in the BioMAP Diversity Plus: BT Assay (AID 2284225).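 Further: PBMC viability measured by Alamar Blue dye reduction fluorescence.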 The following applies: primary human B cells with PBMC. The essentials: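 PBMC (75,000/well) pretreated with compound 1 h, then activated with SEB and TSST-1 (20 ng/mL each final), incubated 90 h; Alamar Blue added 6 h, fluorescence read at 546/580 nm. Fitted relative to DMSO.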

Read-out in experiment [10]: Secreted IgG (sIgG), gene 3500
Put plainly: BSK_BT_sIgG: BioMAP Diversity Plus: BT Assay for Secreted IgG (sIgG) Biomarker Activity (AID 2284226). The following applies: primary human B cells with PBMC. The essentials: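 Read-out: ELISA for secreted IgG after 24 h of chemical exposure in a B cell plus PBMC co-culture. Values reflect upward-direction fitting against DMSO negative controls.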

The nature of experiment [11]: BSK_BT_Bcell_Proliferation: Viability Assessment in the BioMAP Diversity Plus: BT Assay for B cell Proliferation (AID 2284227). The following applies: primary human B cells with PBMC. The essentials:
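Human B cell/PBMC co-culture; test chemical added; 72 h; TCA fix (10%), 0.1% SRB stain, A560 for total protein as a proliferation read-out; positive-direction fit vs DMSO baseline.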

Read-out in experiment [12]: Interleukin 17A (IL17A), IL17A (gene 3605)
Put plainly: BSK_BT_xIL17A: BioMAP Diversity Plus: BT Assay for Interleukin 17A (IL17A) Biomarker Activity (AID 2284229). The following applies: primary human B cells with PBMC. The essentials:
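Luminex xMAP readout of secreted IL-17A; human B cell + PBMC co-culture; 24 h post-dose; positive-direction fit vs DMSO negative control.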

Read-out in experiment [13]: Vascular cell adhesion molecule 1 (VCAM1), VCAM1 (gene 7412)
Put plainly: BSK_MyoF_VCAM1: BioMAP Diversity Plus: MyoF Assay for Vascular cell adhesion molecule 1 (VCAM1) Biomarker Activity (AID 2284231). The following applies: primary human lung fibroblasts. The essentials:
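MyoF system, lung fibroblasts; 24 h post-dose; VCAM-1 by ELISA; gain-of-signal fit vs DMSO baseline.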

Read-out in experiment [14]: Collagen I, COL1A1 (gene 1277)
Put plainly: BSK_MyoF_CollagenI: BioMAP Diversity Plus: MyoF Assay for Collagen I Biomarker Activity (AID 2284238). The following applies: primary human lung fibroblasts. An outline of the steps:
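ELISA readout of Collagen I after 24 h chemical treatment of primary human lung fibroblast cultures; gain of signal scored relative to DMSO vehicle baseline.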

Read-out in experiment [15]: Collagen III, COL3A1 (gene 1281)
Description: BSK_MyoF_CollagenIII: BioMAP Diversity Plus: MyoF Assay for Collagen III Biomarker Activity (AID 2284239). The following applies: primary human lung fibroblasts. The essentials: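 Lung fibroblast culture; 24 h compound exposure; collagen III by ELISA; gain-of-signal fit vs DMSO baseline.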

Read-out in experiment [16]: Interleukin 17F (IL17F), IL17F (gene 112744)
Put plainly: BSK_BT_xIL17F: BioMAP Diversity Plus: BT Assay for Interleukin 17F (IL17F) Biomarker Activity (AID 2284243). The following applies: primary human B cells with PBMC. An outline of the steps:
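Secreted IL-17F, read on LumineX xMAP beads, was taken as the endpoint. Cultures combined human B cells and peripheral blood mononuclear cells, sampled 24 hours after dosing, with DMSO serving as negative control.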

Read-out in experiment [17]: Actin alpha 1 (ACTA1), ACTA1 (gene 58)
Description: BSK_MyoF_ACTA1: BioMAP Diversity Plus: MyoF Assay for Actin alpha 1 (ACTA1) Biomarker Activity (AID 2284244). The following applies: primary human lung fibroblasts. The essentials:
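Lung fibroblasts, human primary, 24 h compound exposure → a-SMA ELISA. Positive-direction fit vs DMSO control.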

Experiment [18] in a line: CCTE_Mundy_HCI_hNP1_CellTiter: CCTE's Cell Titer-Glo 2 Assay in human neuroprogenitor cells for Viability, Mundy Lab (AID 2284241; active means hit-call score of the fitted dose curve at least 0.9, where 1 is the maximum). The essentials:
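Measures ATP content in human neural progenitors derived from WA09 embryonic cells. Read-out at 26.5 hours after dosing, with DMSO serving as the negative control and baseline.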
On the technique in general: ATP-based viability assays read luminescence as a measure of living cells.

Experiment [19] is described as follows: TAMU_HCS_1.5hr_SingleDonor1434_Cytotoxicity: Cytotoxicity Assessment using High-content Screening (HCS) Fluorescent Imaging for the Texas A&M University (TAMU) 1.5-hr Human Induced Pluripotent Stem Cell (iPSC)-derived Cardiotoxicity Assay (AID 2284234; active means hit-call score of the fitted dose curve at least 0.9, where 1 is the maximum). The essentials:
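Human iPSC-derived cardiomyocytes dosed at 0.2, 1, 10, 100 uM final (0.5% DMSO) for 90 min at 37 C. Hoechst 33342-stained nuclei counted by 10x high-content imaging; POD is EC10, a 10% drop in total cell count versus DMSO.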

The nature of experiment [20]: CCTE_Mundy_HCI_Cortical_NOG_BPCount: CCTE's Neurite Outgrowth Assay in rat cortical cells for Branch Point Count, Mundy Lab (AID 2284237). An outline of the steps:
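Measured 50.33 h after dosing, this morphology endpoint uses rat primary cortical cultures labelled for betaIII-tubulin. Branch points are quantified by high-content imaging, with DMSO as negative control and baseline.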

On to `CC(=O)Nc1ccc(O)cc1`, for which the result in experiment [1], in experiment [2], in experiment [3], in experiment [4] and in experiment [5] was inactive.

The AC50 is the concentration giving half of the maximal activity seen. With `O=C(CCCN1CCC(O)(c2ccc(Cl)cc2)CC1)c1ccc(F)cc1`, the compound was classed as inactive in experiment [1], in [6], in experiment [7] and in experiment [4]. Moreover, the AC50 in experiment [5] is 70.7 µM (active); in experiment [8], 21.9 µM (active).

In the case of `CN(CCO)S(=O)(=O)C(F)(F)C(F)(F)C(F)(F)C(F)(F)C(F)(F)C(F)(F)C(F)(F)C(F)(F)F`, the outcome in experiment [9], in experiment [10], in [11], in experiment [12], in experiment [13] and in experiment [15] was inactive. In addition, the outcome in experiment [16] and in [17] was inactive. Also, the AC50 in experiment [14] is 1.82 µM (active) and 2.36 µM (active); in [16] it was 1.93 µM (active).

For the compound `COCN(COC)c1nc(N(COC)COC)nc(N(COC)COC)n1`, the outcome in [9], in experiment [10], in experiment [11], in experiment [12], in experiment [13] and in experiment [14] was inactive. Also, the outcome in experiment [15], in [16] and in [17] was inactive.

As for `O=P(O)(O)CCC(F)(F)C(F)(F)C(F)(F)C(F)(F)C(F)(F)C(F)(F)F`, in experiment [9], the AC50 was 12.2 µM (active). In addition, the result in experiment [9], in experiment [10], in [11], in [12], in experiment [13] and in experiment [14] was inactive. In addition, the result in experiment [15], in experiment [5], in experiment [18], in experiment [16] and in [17] was inactive.

For the compound `O=C1NS(=O)(=O)c2ccccc21`, the compound was called inactive in experiment [1], in experiment [2], in experiment [19], in experiment [3], in experiment [4] and in experiment [20]. Besides, the call in experiment [5], in [18] and in experiment [8] was inactive.

As for `O=C(O)CCC(F)(F)C(F)(F)C(F)(F)C(F)(F)C(F)(F)F`, the outcome in experiment [9], in [10], in experiment [11], in experiment [12], in experiment [13] and in experiment [14] was inactive. Further, the result in experiment [15], in [16] and in [17] was inactive. In addition, the AC50 is 30 µM (active) in experiment [10] and 6.31 µM (active) in experiment [11].

With `NC(=NCCCCCCN=C(N)/N=C(\N)Nc1ccc(Cl)cc1)/N=C(\N)Nc1ccc(Cl)cc1`, the AC50 was 13.7 µM (active) in experiment [9]; 2.87 µM (active) in [10]; 9.19 µM (active) in [11]; 4.09 µM (active) in experiment [12]; 4.99 µM (active) in experiment [13]; 1.21 µM (active) in experiment [14]. The AC50 in [15] is 2.24 µM (active); in [16] it was 5.34 µM (active); in experiment [17] it was 4.86 µM (active).

For the compound `O=C(CC(=O)C(F)(F)C(F)(F)C(F)(F)F)c1cccs1`, the compound was classed as inactive in experiment [2], in experiment [13], in [5], in experiment [18] and in [17]. Besides, the AC50 is 45 µM (active) and 39 µM (active) in [9]; 19 µM (active) and 20.1 µM (active) in experiment [10]; 43 µM (active) and 40.8 µM (active) in experiment [11]; 30 µM (active) and 24.5 µM (active) in experiment [12]; 17.8 µM (active) and 7.76 µM (active) in experiment [14]; 8.37 µM (active) and 7.86 µM (active) in experiment [15]. Further, the AC50 in experiment [16] is 23.2 µM (active) and 25.1 µM (active); in [17], 7.95 µM (active).

In the case of `O=P(O)(O)CCC(F)(F)C(F)(F)C(F)(F)C(F)(F)C(F)(F)C(F)(F)C(F)(F)C(F)(F)F`, the outcome in experiment [9], in experiment [10], in [12], in experiment [13], in [14] and in experiment [15] was inactive. Also, the result in [5], in experiment [18], in [16] and in experiment [17] was inactive. Moreover, the AC50 in experiment [11] was 30 µM (active) and 53.9 µM (active).

As for `Nc1ccn([C@@H]2O[C@H](CO)[C@@H](O)C2O)c(=O)n1` (some centres not stated), the outcome in experiment [1], in experiment [6] and in [7] was inactive. Also, the AC50 in experiment [2] is 0.0896 µM (active); in experiment [4], 2.74 µM (active); in experiment [5], 0.207 µM (active); in experiment [8], 10.8 µM (active).
